Screening results: PubChem, several laboratories
Sampled rows, rich in hits. Any-hit rate of the full collection: about 27%.
CYP2C9 act: activators of human CYP2C9 | P11712 | recombinant CYP2C9, luciferin-H conversion, luminescence; stronger effect = higher value; factor 1 = untreated enzyme, 0 = blocked | activation factor at 5 µM | 96,000 compounds, 1.4% hits;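 active means activation factor of 2 or more for CYP2C9 at a 5 µM dose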;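 further: 0 = sulfaphenazole-blocked wells and 1 = vehicle-only wells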
EphB4 antag: antagonists of human EphB4-ephrin-B2 interaction; EphB4 LBD / TNYL-RAW-Alexa532 peptide, fluorescence polarization; P54760; inhibition, % at 7 µM; 97,000 compounds, 0.15% hits; AID 720;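 active means inhibition above the screen-wide mean inhibition plus 3 SD, cut at about 15% in these data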;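 further: 0% = DMSO wells and 100% = excess unlabeled TNYL-RAW peptide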
Target sequence (P54760 whole entry, looked up, the tested form may be a part): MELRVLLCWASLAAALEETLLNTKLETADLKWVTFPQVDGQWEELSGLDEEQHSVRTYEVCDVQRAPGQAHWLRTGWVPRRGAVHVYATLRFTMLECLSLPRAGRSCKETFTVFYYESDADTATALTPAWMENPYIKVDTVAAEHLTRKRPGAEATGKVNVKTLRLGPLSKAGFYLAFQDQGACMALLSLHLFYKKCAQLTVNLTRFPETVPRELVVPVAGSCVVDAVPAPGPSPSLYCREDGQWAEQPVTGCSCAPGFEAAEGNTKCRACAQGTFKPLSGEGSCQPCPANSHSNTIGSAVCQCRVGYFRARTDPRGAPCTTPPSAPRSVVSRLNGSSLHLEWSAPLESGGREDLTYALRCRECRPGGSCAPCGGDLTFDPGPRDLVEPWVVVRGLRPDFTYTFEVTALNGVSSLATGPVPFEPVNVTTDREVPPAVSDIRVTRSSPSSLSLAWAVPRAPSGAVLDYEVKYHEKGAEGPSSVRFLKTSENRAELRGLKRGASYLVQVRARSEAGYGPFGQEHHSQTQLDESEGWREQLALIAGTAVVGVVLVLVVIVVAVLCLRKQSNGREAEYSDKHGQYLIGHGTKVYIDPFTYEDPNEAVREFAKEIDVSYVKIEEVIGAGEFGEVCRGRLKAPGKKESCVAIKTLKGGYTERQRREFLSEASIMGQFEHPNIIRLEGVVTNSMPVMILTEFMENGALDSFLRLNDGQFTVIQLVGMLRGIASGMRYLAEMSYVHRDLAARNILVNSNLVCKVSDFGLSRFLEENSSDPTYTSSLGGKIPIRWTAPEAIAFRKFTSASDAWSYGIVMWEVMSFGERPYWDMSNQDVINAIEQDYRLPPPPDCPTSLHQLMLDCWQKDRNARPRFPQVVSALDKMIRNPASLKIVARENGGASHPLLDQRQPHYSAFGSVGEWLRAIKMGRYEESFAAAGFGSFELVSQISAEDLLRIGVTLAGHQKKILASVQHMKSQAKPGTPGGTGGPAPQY
CYP2C19 inhib: human CYP2C19 inhibition | CYP2C19 Supersomes, luciferin-H EGE luminescence, 30 min | 96,000 compounds, 21% hits | AID 778 | inhibition, % at 5 µM | P33261;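 active means CYP2C19 inhibition above a set limit at 5 µM in the primary screen, cut at about 50% in these data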;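 further: plate controls were negative control wells for no effect and 2.5 mM tranylcypromine positive control for full effect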
CYP2C19 act: cytochrome P450 2C19 (human) activation; P33261; AID 1025; recombinant CYP2C19, luciferin-H EGE luminescence; stronger effect = higher value; 0 = fully inhibited enzyme, 1 = untreated enzyme; activation factor at 5 µM; 96,000 tested, under 10 active;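 active means activation factor of at least 2 at 5 µM in the primary screen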;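 further: 0 = wells with 2.5 mM tranylcypromine and 1 = vehicle-only wells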
CYP2C9 inh: blocks human cytochrome P450 2C9 | inhibition, % at 5 µM | 96,000 compounds, 20% hits | CYP2C9 Supersomes, luciferin-H conversion, luminescence;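 active means blocking of liver enzyme CYP2C9 beyond about 50% at 5 µM, limit read from the data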
An asterisk follows results filed as active; . = no result shown.

SMILES	CYP2C9 act	EphB4 antag	CYP2C19 inhib	CYP2C19 act	CYP2C9 inh
CCN1CC=C2C(C1)C(c1ccc(Cl)s1)C(C#N)=C(N)C2(C#N)C#N (configuration not stated)	0.1	0	70*	0.3	93*
O=c1c2c3c(sc2n(CCN2CCCC2)c(=O)n1Cc1ccco1)CCCCC3	0.5	.	36	0.6	52*
O=C(Nc1ccccc1)N1CCCc2ccccc21	.	3	.	.	.
CCCCN(C(=O)c1cc(OC)c(OC)c(OC)c1)C1=CC2CCC(C1)N2C (configuration not stated)	1	4	-8	1.1	2
Cc1cc(C)c2nc(SCC(=O)Nc3ccccc3N3CCOCC3)c(C#N)cc2c1	.	-4	.	.	.
CCn1c(SCC(=O)c2[nH]c(C)c(C(C)=O)c2C)nnc1-c1ccccc1	0.7	-3	77*	0.2	27
O=C(Nc1cccc2cccnc12)c1ccc2c(c1)OCCO2	2*	-4	38	0.6	-102
Nc1c(C(=O)Nc2ccccc2F)sc2nc(Cc3ccccc3)cc(C(F)(F)F)c12	0.9	-3	-11	1.1	7
CCOc1ccc(NC(=O)CN2CCN(CC(=O)Nc3ccc(F)c(F)c3)CC2)cc1	0.6	-6	42	0.6	41
Cc1csc(NC(=O)CSc2nnc(-c3ccoc3C)n2Cc2ccco2)n1	0.1	6	85*	0.2	88*
Cc1ccc(S(=O)(=O)c2ccc(Oc3cccc(C)c3)cc2)cc1	0.5	6	31	0.7	53*
O=C(NCc1ccc(F)cc1)C1CCCN1C(=O)NCc1ccccc1 (configuration not stated)	1.2	1	-16	1.2	-24
Cc1cn(C(=O)c2ccccc2)c(=S)n1-c1ccc(Br)cc1	.	6	.	.	.
O=C(NCc1ccco1)c1ccc(Cn2c(=O)c3ccccc3n(Cc3cccc(F)c3)c2=O)cc1	0.4	-3	80*	0.2	61*
O=S(=O)(c1ccc(-c2csc(=Nc3ccccc3)n2CCCN2CCOCC2)cc1)N1CCOCC1	0.6	-1	56*	0.4	36
Cn1c(N)c(C(=O)NCc2ccccc2)sc1=S	0.6	.	53*	0.5	38
CC(C)COc1ccc(C(=O)Nc2scc(-c3ccc(Cl)cc3Cl)c2C(N)=O)cc1	0.3	5	30	0.7	67*
C/C(=N/OC(=O)c1ccc(C)cc1)c1cccs1	0.7	-9	23	0.8	35
N#Cc1c(N2CCN(C(=O)c3ccco3)CC2)nc(-c2ccccc2)c2c1CCCC2	0.1	7	88*	0.1	86*
CCN(CC)c1nc(Nc2ccccc2)nc(Oc2ccc(=O)[nH]n2)n1	0.8	-2	11	0.9	24
Cc1ccc(O)c(-c2cc(-c3ccccc3C)[nH]n2)c1	0	8	82*	0.2	98*
COc1cccc(C(=O)NCCn2ccc3ccccc32)c1	0.7	.	79*	0.2	33
Cc1[nH]c(=O)[nH]c(=O)c1S(=O)(=O)Nc1ccc(Oc2ccccc2)cc1	0	-7	92*	0.1	96*
CN(Cc1ccccc1)C(=O)COC(=O)c1ccc2c(c1)OCO2	1	.	26	0.7	4
C=CCN=C1SCC(=O)N1S(=O)(=O)c1ccc(C)cc1	1	7	12	0.9	3
SMILES	CYP2C9 act	EphB4 antag	CYP2C19 inhib	CYP2C19 act	CYP2C9 inh
COCCN1C(=O)c2oc3ccccc3c(=O)c2C1c1cccc(O)c1 (configuration not stated)	0.6	3	55*	0.4	43
CCCn1c(=O)n(C)c(=O)c2c(SCc3cc(C(C)=O)ccc3OCC)nc(C3CC3)nc21	.	-5	.	.	.
CCn1nnnc1SCC(=O)N(C1CCCCC1)C1CCCCC1	0.9	-4	49	0.5	11
Cn1nc(C(F)(F)F)c2cc(C(=O)Nc3ccc(Cl)cc3)sc21	1.4	0	11	0.9	-44
CCN1C(=O)C(C)S/C1=N\S(=O)(=O)c1ccc(Cl)s1 (configuration not stated)	1.2	1	70*	0.3	-16
CCOC(=O)c1sc(NC(=O)C2CCCO2)c(C(=O)OCC)c1C (configuration not stated)	0.8	.	6	0.9	17
COc1ccccc1NS(=O)(=O)c1cccc(C(=O)N/N=C(\C)c2ccc(-n3ccnc3)cc2)c1	0	-1	100*	0	99*
O=S(=O)(NC1CCCCC1NS(=O)(=O)c1ccc(F)cc1)c1ccc(F)cc1 (configuration not stated)	0.1	0	62*	0.4	87*
CCOc1ccccc1NC(=O)/C=C/C(N)=O	1.2	-7	-7	1.1	-15
CC1(C)Cc2c(c(-c3ccccc3)nc(N3CCOCC3)c2C(N)=O)CO1	0.8	1	-1	1	23
COc1ccc(CCNC(=O)CSC2=Nc3ccccc3C3=NC(C(C)C)C(=O)N23)cc1OC (configuration not stated)	0.9	-2	-1	1	10
